The list shows a part of the results. A number with no mark means an inactive call. The source made the active and inactive calls.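 How the source made its calls: active means at least twofold enzyme activation in any of six single-dose repeats, which the averaged readout prints as negative percent; inactive means the rest.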
Biological target: Intestinal-type alkaline phosphatase (Homo sapiens) (UniProt P09923)
Test: enhancement of intestinal alkaline phosphatase activity – biochemical, luminescence, single concentration, uHTS hits, confirmation (AID 434926)
Conditions: purified IAP, CDP-Star luminescence, 30 min; at 8.3 µM; stronger effect = lower value

Sequence of Intestinal-type alkaline phosphatase (Homo sapiens) (P09923 whole entry, looked up): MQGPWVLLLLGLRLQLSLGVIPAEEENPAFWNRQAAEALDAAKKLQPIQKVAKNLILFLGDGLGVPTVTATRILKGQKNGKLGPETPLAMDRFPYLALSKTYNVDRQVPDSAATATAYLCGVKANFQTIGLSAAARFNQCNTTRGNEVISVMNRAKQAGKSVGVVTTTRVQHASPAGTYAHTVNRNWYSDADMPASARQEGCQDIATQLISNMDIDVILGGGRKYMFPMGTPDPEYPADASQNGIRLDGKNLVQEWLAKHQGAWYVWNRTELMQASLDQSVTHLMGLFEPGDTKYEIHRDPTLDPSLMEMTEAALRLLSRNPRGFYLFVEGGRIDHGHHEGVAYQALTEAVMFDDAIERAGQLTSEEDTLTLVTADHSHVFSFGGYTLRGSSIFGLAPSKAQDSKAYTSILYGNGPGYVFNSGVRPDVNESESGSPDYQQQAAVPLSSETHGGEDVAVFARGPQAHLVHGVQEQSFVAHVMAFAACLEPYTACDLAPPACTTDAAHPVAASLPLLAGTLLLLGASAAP

Structure (SMILES) | activation (%Activity, negative = activation)
CC(C)Oc1ccc(CCC(=O)NNC(=S)NCc2ccccc2)cc1 | 46.5%
Cc1ccc(NC(=O)c2cc(-c3ccccc3O)n[nH]2)cc1C | -1.54%
COc1cccc(/C=N/NC(=O)c2[nH]nc3c2CCc2ccccc2-3)c1O | 13.9%
Cn1c(=O)c2c(nc(N/N=C/c3cccs3)n2Cc2ccc(Br)cc2)n(C)c1=O | -8.19%
Oc1cccc(/C=N/Nc2ccc(Cl)nn2)c1O | 1.16%
OC(c1nc2ccc(F)cc2[nH]1)C(O)c1nc2ccc(F)cc2[nH]1 (centres undefined) | 24.7%
NC(=O)COc1ccc(NC(=O)c2ccccc2-c2ccccc2)cc1 | 9.49%
O=C(Nc1ccc(Cl)cc1)c1ccsn1 | -68.3%
Cc1cc(C)cc(NC(=O)NC2CCN(CC(=O)Nc3cccc(Cl)c3C)CC2)c1 | 1.71%
COc1ccc(CN2CCC(n3nccc3NC(=O)CCCc3ccccc3)CC2)cc1C | -127% (active)
C[C@H](NC(=O)c1[nH]cnc1C(=O)Nc1nccs1)c1ccccc1 | -3.71%
COc1cc(NC(=O)NCC2CCN(Cc3ccc(C)cc3)CC2)cc(OC)c1OC | -1.35%
CCN1/C(=C\c2ccc3ccccc3[n+]2CC)Sc2cc(C)ccc21 | 32.7%
Cc1ccc2c(c1)nnc1nnc(SCC(=O)O)n12 | 33.9%
Cc1cc(C(=O)NC2CC(C)(C)Cc3c2cnn3-c2ccccc2)n[nH]1 (centres undefined) | 62.1%
CCCCOC(=O)Nc1sc2nc(C)cc(C)c2c1-n1cccc1 | -49%
O=C(NCCN1CCOCC1)[C@H](Cc1ccccc1)N1C(=O)c2ccccc2C1=O | -5.42%
COc1ccc(C2=Nc3cc(C)ccc3OC2)cc1 | 58.3%
O=c1c(/C=N/O)coc2ccc(Cl)cc12 | -11.6%
Cn1c(=O)c2sccc2n(Cc2ccc(Br)cc2)c1=O | 6.79%
COc1cc(/C=C2/SC(=S)N(Cc3ccccc3)C2=O)cc(OC)c1O | 3.41%
O=C(Nc1cccc(-c2cccc(Cl)c2)c1)C1CCN(C2CCC2)CC1 | -7.84%
Cc1c(C=O)c2ccccn2c1C(=O)c1ccncc1 | 5.63%
CN1/C(=c2/s/c(=C3/C(=O)N(c4ccccc4)NC3=Nc3ccccc3)n(C)c2=O)C(C)(C)c2ccccc21 | -2.61%

— PubChem BioAssay AID434926 (Sanford-Burnham Center for Chemical Genomics, 2010)
